Source: PubChem BioAssay
Compounds with a hit are over-represented: about 4.7% of the library has one in this group of screens.
ATG4B inh: blocks human ATG4B protease cleavage of LC3 substrate; Q9Y4P1; ATG4B cleavage of LC3-PLA2, NBD-HPC fluorescence, 1 h; inhibition, % at 8.33 µM; 340,000 compounds, 0.51% hits; in the data active = inhibition above about 40%
Target sequence (Q9Y4P1 whole entry, looked up): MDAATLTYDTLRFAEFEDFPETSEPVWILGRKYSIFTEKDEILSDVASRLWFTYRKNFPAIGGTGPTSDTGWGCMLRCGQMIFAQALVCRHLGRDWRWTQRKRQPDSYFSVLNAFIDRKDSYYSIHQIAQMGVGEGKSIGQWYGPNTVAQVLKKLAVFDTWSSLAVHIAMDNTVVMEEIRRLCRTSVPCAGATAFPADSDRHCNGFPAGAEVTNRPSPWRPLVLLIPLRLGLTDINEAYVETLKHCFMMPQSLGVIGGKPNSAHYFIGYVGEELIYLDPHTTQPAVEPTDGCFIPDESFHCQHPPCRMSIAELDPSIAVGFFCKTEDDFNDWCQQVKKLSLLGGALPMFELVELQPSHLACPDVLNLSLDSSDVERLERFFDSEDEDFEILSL
tim10-1 inh: growth inhibitors of tim10-1 mutant yeast | S. cerevisiae tim10-1 ts strain growth, BacTiter-Glo, 24 h | inhibition, % at 20 µM | 330,000 compounds, 2.2% hits | AID 463190;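 active = inhibition of at least 40%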;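 note: mutant grown at 25 °C; 0% = DMSO wells with yeast and 100% = wells holding no yeast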
tim23-1 inh: growth inhibitors of tim23-1 mutant yeast; S. cerevisiae tim23-1 growth, BacTiter-Glo luminescence, 24 h; inhibition, % at 20 µM; 330,000 compounds, 1.3% hits; AID 463212;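 active = growth inhibition of the mutant yeast at or above 50%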;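 note: temperature-sensitive mutant grown at 25 °C; plate controls were DMSO-treated mutant yeast for no effect and medium wells lacking yeast for full effect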
SKKanGAS inh: blocks kanamycin growth of S. pyogenes SKKanGAS strain; 300,000 compounds, 1.3% hits; BacTiter-Glo, 6 h; AID 1662; inhibition, % at 7.5 µM;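 active = mean replicate score, as percent of positive control median, at least 50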;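 note: strain carries kanamycin resistance gene driven by streptokinase promoter and grows in 40 µg/ml kanamycin; loss of luminescence reflects streptokinase promoter inhibition or plain growth inhibition; 0% = median of DMSO wells and 100% = positive control at its reference dose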
TIM10 inh: TIM10 yeast growth inhibition; S. cerevisiae TIM10 strain growth, BacTiter-Glo luminescence, 24 h; inhibition, % at 10 µM; 330,000 compounds, 1.4% hits;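 active = inhibition of 40% or more at the single tested concentration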;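 note: wild-type TIM10 isogenic control strain grown at permissive 25 °C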
PfHsp90 set2: growth inhibition of yeast expressing Plasmodium Hsp90 | 310,000 compounds, 0.32% hits | inhibition, % at 9.4 µM | AID 504621 | S. cerevisiae expressing PfHsp90, BacTiter-Glo ATP, 48 h; yeast lacking PDR1 and PDR3 efflux regulators;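 active = every replicate shows inhibition above about 80%, whatever the replicate mean, limit read from the data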;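 note: 0% = DMSO neutral controls and 100% = 20 µM radicicol positive controls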
An asterisk follows results filed as active.

For Cn1cc(C(=O)c2ccc(Cl)cc2Cl)cc1C(=O)N/N=C(\N)COc1ccc(Cl)cc1Cl the results were ATG4B inh -1, tim10-1 inh 34, tim23-1 inh 1, SKKanGAS inh 71*, TIM10 inh 15 and PfHsp90 set2 -26.
For COc1ccc(Nc2cnn(-c3nc4ccccc4s3)c(=O)c2Cl)cc1 the results were ATG4B inh 2, SKKanGAS inh 14 and PfHsp90 set2 96*.
For COc1ccc(/C=C2/CCc3ccccc3C2=O)cc1OC the results were ATG4B inh 16, tim10-1 inh 17, tim23-1 inh 41, SKKanGAS inh -4, TIM10 inh 21 and PfHsp90 set2 -34.
Screening O=S(=O)(NCc1ccccn1)c1ccc(Cl)s1 returned ATG4B inh -2, tim10-1 inh -5, tim23-1 inh -3, SKKanGAS inh -10, TIM10 inh -6 and PfHsp90 set2 -13.
Screening COc1cccc(Nc2nc3ccccc3n3cnnc23)c1 returned ATG4B inh -22, tim10-1 inh 17, tim23-1 inh 15, SKKanGAS inh -6, TIM10 inh -3 and PfHsp90 set2 -13.
For Nc1c(C(=O)c2cccs2)oc2ccccc12 the results were ATG4B inh 9, tim10-1 inh 18, tim23-1 inh 40, SKKanGAS inh -6, TIM10 inh 27 and PfHsp90 set2 20.
COc1cccc(C(=O)CN2CCC(NC(=O)NC3CCCCC3)CC2)c1 was read as ATG4B inh 1, tim10-1 inh 10, tim23-1 inh 0, SKKanGAS inh 0, TIM10 inh -19 and PfHsp90 set2 -5.
Cc1cc(O)ccc1NC(=S)NC(=O)c1cncc(Br)c1 was read as ATG4B inh 2, tim10-1 inh 14, tim23-1 inh -2, SKKanGAS inh 74*, TIM10 inh -5 and PfHsp90 set2 -79.
O=C1/C(=C/C=C/c2ccco2)SC(=S)N1c1ccc(O)cc1 was read as ATG4B inh 30, tim10-1 inh 0, tim23-1 inh 4, SKKanGAS inh 0, TIM10 inh -14 and PfHsp90 set2 -30.
For O=C(/C=C/c1ccccc1)NC(NC(=S)Nc1cccc(Cl)c1)C(Cl)(Cl)Cl (stereo not given) the results were ATG4B inh 3, tim10-1 inh 2, tim23-1 inh -8, SKKanGAS inh 101*, TIM10 inh 5 and PfHsp90 set2 -17.
Screening CCC1CCCCN1C/C=C/c1ccccc1[N+](=O)[O-] (stereo not given) returned ATG4B inh -2, tim10-1 inh 0, tim23-1 inh 3, SKKanGAS inh -4, TIM10 inh 6 and PfHsp90 set2 -20.
`CCOC(=O)c1c(CCl)nc2ccccc2c1-c1ccccc1` gave ATG4B inh 36, tim10-1 inh -8, tim23-1 inh 29, SKKanGAS inh 12, TIM10 inh -10 and PfHsp90 set2 -13.
`CC(=O)c1ccc(N2CCN(C(=O)C3CCCN3S(=O)(=O)c3cccc4nsnc34)CC2)cc1` (stereo not given) gave ATG4B inh 2, tim10-1 inh 3, tim23-1 inh 4, SKKanGAS inh 3, TIM10 inh 11 and PfHsp90 set2 7.
For O=C(O)c1ccccc1NC(c1ccccc1)c1ccc2cccnc2c1O (stereo not given) the results were ATG4B inh 35 and PfHsp90 set2 121*.
COC(=O)CN(C)C1CC(=O)N(c2ccc(Cl)cc2)C1=O (stereo not given) was read as ATG4B inh 3, tim10-1 inh 28, tim23-1 inh 18, SKKanGAS inh -4 and TIM10 inh 16.
`CC(C)c1ccc2[nH]c(O)c(N=NC(=O)c3cccc(S(=O)(=O)N4CCCCC4)c3)c2c1` gave ATG4B inh -12, tim10-1 inh 17, tim23-1 inh 35, SKKanGAS inh 107*, TIM10 inh 23 and PfHsp90 set2 -18.
`C=CCN=C1S/C(=C/c2cccc([N+](=O)[O-])c2)C(=O)N1CC=C` gave ATG4B inh 1, tim10-1 inh 24, tim23-1 inh 29, SKKanGAS inh -4, TIM10 inh -3 and PfHsp90 set2 -8.
Screening CC(=O)NC(c1ccc(Cl)cc1)c1ccc2cccnc2c1O (stereo not given) returned ATG4B inh -2 and PfHsp90 set2 114*.
For CCCOc1ccc(C(=O)NNC(=S)NC(=O)c2ccccc2[N+](=O)[O-])cc1 the results were ATG4B inh -7, tim10-1 inh 7, tim23-1 inh 5, SKKanGAS inh 78*, TIM10 inh 4 and PfHsp90 set2 -20.
`CC(C)Sc1cc(N2CCCC2)nc(-c2ccccc2)n1` gave ATG4B inh 4, tim10-1 inh 7, tim23-1 inh 13, SKKanGAS inh 69*, TIM10 inh 10 and PfHsp90 set2 -1.
For O=C(CNC(=O)c1ccc(Cl)cc1)N/N=C/C=C/c1ccccc1 the results were ATG4B inh -7, tim10-1 inh 6, tim23-1 inh -23, SKKanGAS inh -2, TIM10 inh -16 and PfHsp90 set2 2.
Screening O=C(C1CCCCC1)N1CCC(c2nc3c(nnn3Cc3c(F)cccc3Cl)c(=O)[nH]2)CC1 returned ATG4B inh -14, tim10-1 inh 5, tim23-1 inh 0, SKKanGAS inh 68*, TIM10 inh 0 and PfHsp90 set2 -8.
For Cc1cc(C)c(C(=O)COC(=O)c2ccc([N+](=O)[O-])o2)cc1C the results were ATG4B inh -7, tim10-1 inh 9, tim23-1 inh 41, SKKanGAS inh -6, TIM10 inh -2 and PfHsp90 set2 -30.
Screening O=C(c1ccc(O)cc1)c1ccc(C(=O)c2ccc(O)cc2)cc1 returned ATG4B inh 4, tim10-1 inh 15, tim23-1 inh -10, SKKanGAS inh 83* and TIM10 inh 9.
Screening O=C(c1ccc(Cl)s1)N1CCOCC1 returned ATG4B inh 6, tim10-1 inh 11, tim23-1 inh -4, SKKanGAS inh 13, TIM10 inh 2 and PfHsp90 set2 -14.
`CC(C)c1nc(NCc2ccccc2)c(C#N)c2c1CCCC2` gave ATG4B inh 5, tim10-1 inh 19, tim23-1 inh -1, SKKanGAS inh 79*, TIM10 inh -6 and PfHsp90 set2 22.
COC(=O)[C@@]1(Cc2ccc(OC)cc2)[C@@H]2C(=CC(=O)[C@H]2CC(=O)C(=O)N(C)C)CN1C(=O)c1ccccc1 was read as ATG4B inh -8, tim10-1 inh 22, tim23-1 inh -10 and TIM10 inh 0.
COc1ccccc1-c1c(C)oc2c(CN3CCOCC3)c(O)ccc2c1=O was read as ATG4B inh -4, tim10-1 inh 4, tim23-1 inh 11, SKKanGAS inh -2, TIM10 inh -14 and PfHsp90 set2 1.
